# PubChem BioAssay (EPA / NIEHS)
# Records with an inconclusive call do not appear. Activity calls are given as the source filed them. How the source made its calls: active means hit-call score of the fitted dose curve at least 0.9, where 1 is the maximum; inconclusive means response in the unintended direction; inactive means score below 0.9.
# Key:
# [1] = target: human Adenosine A1 Receptor (AdoRA1), ADORA1 (gene 134) (UniProt P30542); test: NVS_GPCR_hAdoRA1: NovaScreen (NVS) G Protein-Coupled Receptor Assay for human Adenosine A1 Receptor (AdoRA1) (AID 2283254)
# Summary of the method: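 Radioligand binding was run on human cortical membranes, cell-free, with filter-based scintillation counting 1 h after dosing. The primary screen was duplicate at 25 uM, followed by concentration series. Signal loss versus DMSO was fitted positive-direction.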
# [2] = target: guinea pig Leukotriene D4 Receptor (LTD4), CYSLTR1 (gene 100135514) (UniProt Q2NNR5); test: NVS_GPCR_gLTD4: NovaScreen (NVS) G Protein-Coupled Receptor Assay for guinea pig Leukotriene D4 Receptor (LTD4) (AID 2283248)
# Description: NVS_GPCR_gLTD4 is a biochemical, single-readout assay that uses extracted gene-proteins from Guinea pig lung membranes in a tissue-based cell-free assay. Measurements were taken 1 hour after chemical dosing in a 48-well plate.NVS_GPCR_gLTD4 is one of one assay component(s) measured or calculated from the NVS_GPCR_gLTD4 assay. It is designed to make measurements of radioligand binding, a form of binding reporter, as detected with scintillation counting signals by Filter-based radiodetection technology.Data from the assay component NVS_GPCR_gLTD4 was analyzed into 1 assay endpoint. This assay endpoint, NVS_GPCR_gLTD4, was analyzed in the positive analysis fitting direction relative to DMSO as the negative control and baseline of activity. Using a type of binding reporter, loss-of-signal activity can be used to understand changes in the binding as they relate to the gene Cysltr1. Furthermore, this assay endpoint can be referred to as a primary readout, because the performed assay has only produced 1 assay endpoint. To generalize the intended target to other relatable targets, this assay endpoint is annotated to the gpcr intended target family, where the subfamily is rhodopsin-like receptor.
# Binding assays used specific radioligands (tritiated, iodinated) with non-radioactive competitive displacement ligands in agonist or antagonist protocols (as indicated) and various reference compounds and inhibitors to titrate specific binding to receptors and transporters. Most enzyme assays (CYPs, kinases, phosphatases, proteases, HDACs) used recombinant protein and specific substrates (fluorescence mostly, some colorimetric and radioactive) and inhibitors, followed by a biochemical separation of substrate and product. All assays for the biochemical HTS were initially run in duplicate at a single concentration (10 uM for CYP450 assays and 25 uM for all others). Assay-chemical combinations meeting a pre-defined threshold (e.g., 30% inhibition and other criteria defined below) were then run in singleton concentration-response format with maximum concentration of 20 uM for CYPs and 50 uM for all others. Each assay was run with positive and negative controls, and concurrent controls on every plate. The follow-up (secondary) screen tested active chemical-pairs in concentration series, as well as a few additional assays not tested in the primary screen, some selected negative inactives, and several cases re-run in the concentration series for confirmatory purposes.
# [3] = test system: guinea pig Leukotriene B4 Receptor (LTB4), gene 100379538; test: NVS_GPCR_gLTB4: NovaScreen (NVS) G Protein-Coupled Receptor Assay for guinea pig Leukotriene B4 Receptor (LTB4) (AID 2283247)
# Summary of the method: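 Membranes from guinea pig spleen incubated 2 h with radioligand and compound; bound counts measured by filtration and scintillation. Screened first at 25 uM in duplicate, then actives titrated to a 50 uM top concentration relative to DMSO.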
# [4] = target: human Serotonin, 5-Hydroxytryptamine Receptor 5A (5HT5A), HTR5A (gene 3361) (UniProt P47898); test: NVS_GPCR_h5HT5A: NovaScreen (NVS) G Protein-Coupled Receptor Assay for human Serotonin, 5-Hydroxytryptamine Receptor 5A (5HT5A) (AID 2283251)
# Summary of the method: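 Membranes from HEK293 cells, radioligand binding read by filtration and scintillation after 1 h. Single-concentration duplicate testing at 25 uM, then concentration-response for actives; positive-direction fitting relative to DMSO.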
# [5] = target: human Serotonin, 5-Hydroxytryptamine Receptor 7 (5HT7), HTR7 (gene 3363) (UniProt P34969); test: NVS_GPCR_h5HT7: NovaScreen (NVS) G Protein-Coupled Receptor Assay for human Serotonin, 5-Hydroxytryptamine Receptor 7 (5HT7) (AID 2283255);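 further: hits reduce specific radioligand binding relative to DMSO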
# Summary of the method: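 Filter-bound radioactivity counted after 1 h, with loss of specific radioligand binding fitted against DMSO. Membrane protein came from CHO cells expressing human 5HT7. Chemicals were tested first at 25 uM in duplicate, then in concentration series if active.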
# [6] = target: human Adrenergic, Beta 1 Receptor (Adrb1), ADRB1 (gene 153) (UniProt P08588); test: NVS_GPCR_hAdrb1: NovaScreen (NVS) G Protein-Coupled Receptor Assay for human Adrenergic, Beta 1 Receptor (Adrb1) (AID 2283258)
# Summary of the method: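 Membranes/protein extracted from human neuroepithelioma cells, radioligand competition binding read by filtration and scintillation 2 h post-dose. Single 25 uM duplicate screen, then concentration-response follow-up; DMSO as negative control.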
# [7] = target: guinea pig Opioid, Kappa 1 Receptor (OpiateK), OPRK1 (gene 100135587) (UniProt P41144); test: NVS_GPCR_gOpiateK: NovaScreen (NVS) G Protein-Coupled Receptor Assay for guinea pig Opioid, Kappa 1 Receptor (OpiateK) (AID 2283252);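 further: radioligand displacement from kappa opioid receptor in guinea pig cerebellar membranes; active means reduced radioligand binding relative to DMSO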
# Summary of the method: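 Radioligand competition binding using guinea pig cerebellum membrane fraction; 2 h exposure; filter radiodetection. Single concentration 25 uM (duplicate), follow-up concentration-response for actives.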
# [8] = target: Adenosine receptor A1 (Bos taurus) (UniProt P28190); test: NVS_GPCR_bAdoR_NonSelective: NovaScreen (NVS) G Protein-Coupled Receptor Assay for bovine Adenosine Receptor (AdoR), Non-selective Binding (AID 2283244)
# Summary of the method: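 Cell-free binding with membranes from bovine striatum: radioligand displaced by test chemical, read after 1 h by filtration and scintillation. Single-point 25 uM duplicate primary, 50 uM top concentration in follow-up curves, DMSO baseline.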
# [9] = target: human Adenosine A2a Receptor (AdoRA2a), ADORA2A (gene 135) (UniProt P29274); test: NVS_GPCR_hAdoRA2a: NovaScreen (NVS) G Protein-Coupled Receptor Assay for human Adenosine A2a Receptor (AdoRA2a) (AID 2283256)
# Summary of the method: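 Compounds screened in duplicate at 25 uM, with actives followed up in concentration series, for displacement of a radioligand from HEK293-derived receptor protein. Bound counts read by filter scintillation at 1.5 hours, DMSO as baseline.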
# [10] = target: human Serotonin, 5-Hydroxytryptamine Receptor 2A (5HT2A), HTR2A (gene 3356) (UniProt P28223); test: NVS_GPCR_h5HT2A: NovaScreen (NVS) G Protein-Coupled Receptor Assay for human Serotonin, 5-Hydroxytryptamine Receptor 2A (5HT2A) (AID 2283249)
# Summary of the method: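 Radioligand displacement on human cortex tissue extract, counted by filtration and scintillation 1.5 h post-dosing. Initial single-concentration screen at 25 uM in duplicate, concentration series in follow-up; DMSO as baseline.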
# human Adenosine A1 Receptor (AdoRA1), ADORA1 (gene 134), sequence (P30542 whole entry, looked up): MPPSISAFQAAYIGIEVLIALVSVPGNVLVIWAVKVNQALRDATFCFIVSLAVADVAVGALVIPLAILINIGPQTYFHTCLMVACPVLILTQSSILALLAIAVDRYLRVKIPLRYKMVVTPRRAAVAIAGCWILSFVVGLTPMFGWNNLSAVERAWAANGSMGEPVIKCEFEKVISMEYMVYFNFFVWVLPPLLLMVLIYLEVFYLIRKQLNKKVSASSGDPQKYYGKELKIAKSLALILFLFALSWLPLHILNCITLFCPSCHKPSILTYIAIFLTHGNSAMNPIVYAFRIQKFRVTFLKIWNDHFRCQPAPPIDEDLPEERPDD
# human Adenosine A2a Receptor (AdoRA2a), ADORA2A (gene 135), sequence (P29274 whole entry, looked up): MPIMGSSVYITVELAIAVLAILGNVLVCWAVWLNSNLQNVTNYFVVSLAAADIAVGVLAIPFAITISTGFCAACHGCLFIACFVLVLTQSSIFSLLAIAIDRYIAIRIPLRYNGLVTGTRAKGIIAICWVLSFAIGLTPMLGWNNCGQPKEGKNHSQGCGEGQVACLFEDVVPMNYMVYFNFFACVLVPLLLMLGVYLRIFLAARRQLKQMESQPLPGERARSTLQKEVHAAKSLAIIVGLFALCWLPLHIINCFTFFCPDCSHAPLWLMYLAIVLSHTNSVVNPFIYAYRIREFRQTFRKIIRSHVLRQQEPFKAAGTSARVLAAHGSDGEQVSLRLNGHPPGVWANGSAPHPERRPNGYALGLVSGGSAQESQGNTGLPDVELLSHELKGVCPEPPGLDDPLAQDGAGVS
# guinea pig Leukotriene D4 Receptor (LTD4), CYSLTR1 (gene 100135514), sequence (Q2NNR5 whole entry, looked up): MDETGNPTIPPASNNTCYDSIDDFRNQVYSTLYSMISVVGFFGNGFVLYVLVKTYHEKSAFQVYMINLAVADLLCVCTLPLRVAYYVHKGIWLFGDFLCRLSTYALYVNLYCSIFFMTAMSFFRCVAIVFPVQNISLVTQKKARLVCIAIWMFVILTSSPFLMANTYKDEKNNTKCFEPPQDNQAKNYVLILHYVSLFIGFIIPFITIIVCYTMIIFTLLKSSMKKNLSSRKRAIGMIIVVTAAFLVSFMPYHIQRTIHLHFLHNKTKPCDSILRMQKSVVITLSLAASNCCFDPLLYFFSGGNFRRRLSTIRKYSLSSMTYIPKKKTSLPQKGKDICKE
# guinea pig Opioid, Kappa 1 Receptor (OpiateK), OPRK1 (gene 100135587), sequence (P41144 whole entry, looked up): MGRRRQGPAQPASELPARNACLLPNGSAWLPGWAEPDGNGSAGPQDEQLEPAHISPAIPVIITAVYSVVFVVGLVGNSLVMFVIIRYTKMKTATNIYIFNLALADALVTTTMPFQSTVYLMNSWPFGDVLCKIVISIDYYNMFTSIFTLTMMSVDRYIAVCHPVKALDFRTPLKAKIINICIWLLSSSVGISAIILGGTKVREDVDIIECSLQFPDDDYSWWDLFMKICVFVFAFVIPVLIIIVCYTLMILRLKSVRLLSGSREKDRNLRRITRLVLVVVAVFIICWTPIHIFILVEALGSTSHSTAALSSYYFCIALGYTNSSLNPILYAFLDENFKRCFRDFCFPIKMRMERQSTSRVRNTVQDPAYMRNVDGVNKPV
# human Adrenergic, Beta 1 Receptor (Adrb1), ADRB1 (gene 153), sequence (P08588 whole entry, looked up): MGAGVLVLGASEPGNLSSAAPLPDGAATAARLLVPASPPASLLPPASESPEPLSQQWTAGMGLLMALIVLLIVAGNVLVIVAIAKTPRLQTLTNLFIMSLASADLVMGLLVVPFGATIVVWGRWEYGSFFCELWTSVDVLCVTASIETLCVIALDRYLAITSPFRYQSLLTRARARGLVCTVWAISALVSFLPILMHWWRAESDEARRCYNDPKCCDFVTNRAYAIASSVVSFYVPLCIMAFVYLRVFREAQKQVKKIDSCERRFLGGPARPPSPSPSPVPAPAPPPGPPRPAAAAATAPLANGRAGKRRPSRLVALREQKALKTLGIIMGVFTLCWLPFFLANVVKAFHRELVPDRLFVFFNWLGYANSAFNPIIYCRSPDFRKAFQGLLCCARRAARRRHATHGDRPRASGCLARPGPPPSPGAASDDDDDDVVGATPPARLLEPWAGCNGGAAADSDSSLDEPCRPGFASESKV
# human Serotonin, 5-Hydroxytryptamine Receptor 5A (5HT5A), HTR5A (gene 3361), sequence (P47898 whole entry, looked up): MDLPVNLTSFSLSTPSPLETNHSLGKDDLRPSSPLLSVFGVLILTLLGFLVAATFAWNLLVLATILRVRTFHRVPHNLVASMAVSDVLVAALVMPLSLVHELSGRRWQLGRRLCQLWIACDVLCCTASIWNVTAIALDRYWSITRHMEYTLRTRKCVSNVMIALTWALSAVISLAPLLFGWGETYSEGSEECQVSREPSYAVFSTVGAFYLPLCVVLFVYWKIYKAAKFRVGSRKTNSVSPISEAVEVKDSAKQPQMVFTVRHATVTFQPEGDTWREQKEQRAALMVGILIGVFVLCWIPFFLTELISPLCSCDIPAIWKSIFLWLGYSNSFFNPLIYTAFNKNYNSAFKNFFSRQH
# human Serotonin, 5-Hydroxytryptamine Receptor 7 (5HT7), HTR7 (gene 3363), sequence (P34969 whole entry, looked up): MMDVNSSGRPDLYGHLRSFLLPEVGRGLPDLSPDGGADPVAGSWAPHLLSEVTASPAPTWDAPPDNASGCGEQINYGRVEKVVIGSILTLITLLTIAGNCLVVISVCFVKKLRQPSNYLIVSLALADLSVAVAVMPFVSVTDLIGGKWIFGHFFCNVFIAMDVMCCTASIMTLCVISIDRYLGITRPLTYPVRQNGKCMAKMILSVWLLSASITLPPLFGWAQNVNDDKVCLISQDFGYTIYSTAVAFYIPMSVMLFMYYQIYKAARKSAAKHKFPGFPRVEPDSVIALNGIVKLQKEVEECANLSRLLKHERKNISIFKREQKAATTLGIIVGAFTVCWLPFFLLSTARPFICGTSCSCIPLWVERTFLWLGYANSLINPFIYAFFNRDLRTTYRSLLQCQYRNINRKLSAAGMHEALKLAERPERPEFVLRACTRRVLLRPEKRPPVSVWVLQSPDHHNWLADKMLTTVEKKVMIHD
# Adenosine receptor A1 (Bos taurus), sequence (P28190 whole entry, looked up): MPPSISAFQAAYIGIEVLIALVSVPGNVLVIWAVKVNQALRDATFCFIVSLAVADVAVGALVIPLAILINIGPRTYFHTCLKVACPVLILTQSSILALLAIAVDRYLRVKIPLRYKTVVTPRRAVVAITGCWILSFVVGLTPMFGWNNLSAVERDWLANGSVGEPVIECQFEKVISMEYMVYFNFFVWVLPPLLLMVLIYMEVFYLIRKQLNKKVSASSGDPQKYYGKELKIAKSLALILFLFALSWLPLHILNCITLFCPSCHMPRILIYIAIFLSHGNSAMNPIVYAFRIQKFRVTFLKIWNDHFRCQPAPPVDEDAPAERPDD
# human Serotonin, 5-Hydroxytryptamine Receptor 2A (5HT2A), HTR2A (gene 3356), sequence (P28223 whole entry, looked up): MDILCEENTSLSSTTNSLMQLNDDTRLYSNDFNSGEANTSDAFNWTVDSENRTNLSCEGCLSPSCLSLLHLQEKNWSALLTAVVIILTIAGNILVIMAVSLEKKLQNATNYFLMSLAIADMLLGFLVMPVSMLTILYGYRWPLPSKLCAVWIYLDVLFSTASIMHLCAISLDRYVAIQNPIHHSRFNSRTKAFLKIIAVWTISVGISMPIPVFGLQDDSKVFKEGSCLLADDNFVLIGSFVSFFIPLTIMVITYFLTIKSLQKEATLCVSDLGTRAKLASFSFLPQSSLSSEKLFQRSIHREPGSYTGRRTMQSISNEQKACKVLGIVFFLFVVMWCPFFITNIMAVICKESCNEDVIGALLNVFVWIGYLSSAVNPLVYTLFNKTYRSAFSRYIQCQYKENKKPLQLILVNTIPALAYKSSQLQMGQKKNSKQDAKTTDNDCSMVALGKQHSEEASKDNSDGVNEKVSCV
smiles,measurement,setting,value
Cc1ccccc1OP(=O)(Oc1ccccc1C)Oc1ccccc1C,outcome,[1],inactive
CCCCOC(C)=O,outcome,[2],inactive
same,outcome,[1],inactive
Oc1c(Cl)cc(Cl)cc1Cl,outcome,[3],inactive
CCCCCCCCCCCCc1cccc(S(=O)(=O)O)c1,AC50,[3],10.5 µM (active)
same,AC50,[2],22.5 µM (active)
same,AC50,[4],13.7 µM (active)
same,AC50,[5],14.3 µM (active)
same,AC50,[6],9.54 µM (active)
O=C1C[C@@H]2OCC=C3CN4CC[C@]56c7ccccc7N1[C@H]5[C@H]2[C@H]3C[C@H]46,outcome,[7],inactive
O=c1oc2ccccc2c(O)c1C(CC(O)c1ccc(-c2ccc(Br)cc2)cc1)c1ccccc1 (stereo not given),AC50,[2],9.92 µM (active)
same,outcome,[7],inactive
same,AC50,[1],23.9 µM (active)
CCOC(=O)CC(=O)CCl,outcome,[2],inactive
CC(C)(C)c1ccccc1O,outcome,[8],inactive
[Cl][Sn]([c]1ccccc1)([c]1ccccc1)[c]1ccccc1,outcome,[9],inactive
CC(C)O.CC(C)O.OCCN(CCO)CCO.OCCN(CCO)CCO.[Ti],outcome,[10],inactive
Cc1cc(C(C)(C)c2ccc(O)c(C)c2)ccc1O,AC50,[1],8.39 µM (active)
same,outcome,[9],inactive
Cc1cccc(OP(=O)(Oc2cccc(C)c2)Oc2cccc(C)c2)c1,outcome,[9],inactive
O=C1C=CC(=O)c2ccccc21,AC50,[7],37.8 µM (active)
CCOP(=O)(OCC)OC(=CCl)c1ccc(Cl)cc1Cl,AC50,[7],18.3 µM (active)
same,outcome,[1],inactive
CCN(N=O)C(N)=O,outcome,[2],inactive
Nc1c(Oc2ccccc2)cc(O)c2c1C(=O)c1ccccc1C2=O,outcome,[7],inactive
N#CCCC(Br)(C#N)CBr (stereo not given),outcome,[7],inactive
O=C(O)C1(c2ccc3c(c2)OC[C@H](Cc2ccc(-c4ccccc4)cc2)[C@H]3O)CCCC1,AC50,[3],0.00229 µM (active)
same,outcome,[2],inactive
same,outcome,[4],inactive
same,AC50,[6],25 µM (active)
